What all share (test): DAPPL (digital affinity profiling via proximity ligation, sequencing); 10 mM Tris-HCl pH 7.5, 50 mM NaCl, 1 mM DTT, 4% glycerol, room temperature, 30 min; GST-TFs on glutathione beads, 16-mer random dsDNA library, 0.1% formaldehyde crosslink after washing; high values mean tight binding
The target of one test is T1, FLI1 (Homo sapiens, UniProt Q01543 1-452).
T1 sequence: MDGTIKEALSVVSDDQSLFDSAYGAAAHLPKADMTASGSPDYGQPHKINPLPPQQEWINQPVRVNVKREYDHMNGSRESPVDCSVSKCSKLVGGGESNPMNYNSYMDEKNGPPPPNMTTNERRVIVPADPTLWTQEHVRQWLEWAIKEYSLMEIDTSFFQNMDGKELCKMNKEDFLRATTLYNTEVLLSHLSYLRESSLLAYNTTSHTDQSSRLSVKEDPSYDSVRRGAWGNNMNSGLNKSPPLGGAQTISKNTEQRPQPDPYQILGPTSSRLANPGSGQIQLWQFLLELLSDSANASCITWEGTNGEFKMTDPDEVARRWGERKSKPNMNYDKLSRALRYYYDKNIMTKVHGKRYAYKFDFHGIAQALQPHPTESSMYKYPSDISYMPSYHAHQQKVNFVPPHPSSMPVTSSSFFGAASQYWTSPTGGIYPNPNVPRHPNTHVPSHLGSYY
The note with it: protein: recombinant; tags: N-terminal GST; dsDNA, one strand shown. A digest of the protocol: (§1)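 Pools were built from human transcription factors expressed in yeast as GST fusions, captured on glutathione beads and DNA-barcoded, along with a tag-only sample. Incubation with 200 nmole of a 16-mer random double-stranded DNA library lasted 30 min at room temperature in Tris/NaCl/DTT/glycerol buffer, and was followed by washing, 0.1% formaldehyde crosslinking, proximity ligation, PCR amplification and Illumina NextSeq500 sequencing. Binding signal is the quotient of each hexamer's read frequency for a factor and its frequency for the tag-only sample.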

Another test has as its target T2, ELK1 (Homo sapiens, UniProt P19419 1-428).
T2 sequence: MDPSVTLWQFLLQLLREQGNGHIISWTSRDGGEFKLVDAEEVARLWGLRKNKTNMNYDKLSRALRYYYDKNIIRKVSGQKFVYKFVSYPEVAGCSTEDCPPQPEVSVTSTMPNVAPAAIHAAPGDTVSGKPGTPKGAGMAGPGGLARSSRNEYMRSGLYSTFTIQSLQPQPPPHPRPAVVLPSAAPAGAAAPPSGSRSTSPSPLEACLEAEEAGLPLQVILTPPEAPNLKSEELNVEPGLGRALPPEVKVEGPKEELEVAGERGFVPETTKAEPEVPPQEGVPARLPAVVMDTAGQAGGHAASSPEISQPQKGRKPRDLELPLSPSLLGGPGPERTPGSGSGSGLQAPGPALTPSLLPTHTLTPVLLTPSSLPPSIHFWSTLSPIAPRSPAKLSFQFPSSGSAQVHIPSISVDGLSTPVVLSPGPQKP
Conditions: protein: recombinant; tags: N-terminal GST; dsDNA, one strand shown. A digest of the protocol: as §1

The next test has as its target T3, GABPA (Homo sapiens, UniProt Q06546 1-454).
T3 sequence: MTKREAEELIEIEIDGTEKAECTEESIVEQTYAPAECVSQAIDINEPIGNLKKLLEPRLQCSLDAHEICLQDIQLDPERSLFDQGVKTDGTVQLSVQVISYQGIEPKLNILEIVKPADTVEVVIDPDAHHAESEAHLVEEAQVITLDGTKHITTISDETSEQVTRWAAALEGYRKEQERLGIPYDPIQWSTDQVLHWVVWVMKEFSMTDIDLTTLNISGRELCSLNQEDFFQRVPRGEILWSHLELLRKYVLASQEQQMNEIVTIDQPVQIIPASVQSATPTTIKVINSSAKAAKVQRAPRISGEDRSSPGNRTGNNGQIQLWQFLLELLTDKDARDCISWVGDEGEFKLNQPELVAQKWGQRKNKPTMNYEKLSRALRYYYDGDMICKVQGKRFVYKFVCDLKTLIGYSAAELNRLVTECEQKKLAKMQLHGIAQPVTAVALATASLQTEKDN
The note with it: protein: recombinant; tags: N-terminal GST; dsDNA, one strand shown. A digest of the protocol: as §1

In the next test the target is T4, ERG (Homo sapiens, UniProt P11308 1-479).
T4 sequence: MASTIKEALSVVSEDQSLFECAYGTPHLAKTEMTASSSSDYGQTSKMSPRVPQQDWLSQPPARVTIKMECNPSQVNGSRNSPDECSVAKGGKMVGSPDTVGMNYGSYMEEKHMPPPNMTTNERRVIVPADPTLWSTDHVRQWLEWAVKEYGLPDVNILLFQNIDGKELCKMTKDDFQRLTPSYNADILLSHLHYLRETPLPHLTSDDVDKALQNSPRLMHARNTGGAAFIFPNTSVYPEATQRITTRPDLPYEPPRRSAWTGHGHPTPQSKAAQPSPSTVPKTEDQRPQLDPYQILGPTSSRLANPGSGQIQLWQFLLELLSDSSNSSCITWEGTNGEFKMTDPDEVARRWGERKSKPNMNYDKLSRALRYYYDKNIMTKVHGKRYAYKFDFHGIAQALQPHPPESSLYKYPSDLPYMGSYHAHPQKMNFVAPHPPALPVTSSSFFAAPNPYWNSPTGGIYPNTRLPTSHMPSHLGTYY
Conditions: protein: recombinant; tags: N-terminal GST; dsDNA, one strand shown. A digest of the protocol:
as §1

Another test addresses ELF1 (Homo sapiens, UniProt P32519 1-619). Conditions: protein: recombinant; tags: N-terminal GST; dsDNA, one strand shown. A digest of the protocol: as §1
A further test addresses T5, EHF (Homo sapiens, UniProt Q9NZC4 1-300).
T5 sequence: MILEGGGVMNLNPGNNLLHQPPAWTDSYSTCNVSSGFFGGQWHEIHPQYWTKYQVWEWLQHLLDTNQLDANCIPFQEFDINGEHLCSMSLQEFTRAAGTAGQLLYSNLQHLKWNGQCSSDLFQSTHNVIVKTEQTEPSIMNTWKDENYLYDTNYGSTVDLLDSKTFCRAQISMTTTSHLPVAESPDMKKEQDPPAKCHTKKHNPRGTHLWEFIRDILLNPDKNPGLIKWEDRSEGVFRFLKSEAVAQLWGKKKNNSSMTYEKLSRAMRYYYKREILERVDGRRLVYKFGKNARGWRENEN
Conditions: protein: recombinant; tags: N-terminal GST; dsDNA, one strand shown. The essentials: as §1

The target in another test is SPI1 (Homo sapiens, UniProt P17947 1-270). Conditions: protein: recombinant; tags: N-terminal GST; dsDNA, one strand shown. The essentials: as §1
The target of another test is SPIB (Homo sapiens, UniProt Q01892 1-262). Conditions: protein: recombinant; tags: N-terminal GST; dsDNA, one strand shown. A digest of the protocol:
as §1

In a further test the target is T6, ELK3 (Homo sapiens, UniProt P41970 1-407).
T6 sequence: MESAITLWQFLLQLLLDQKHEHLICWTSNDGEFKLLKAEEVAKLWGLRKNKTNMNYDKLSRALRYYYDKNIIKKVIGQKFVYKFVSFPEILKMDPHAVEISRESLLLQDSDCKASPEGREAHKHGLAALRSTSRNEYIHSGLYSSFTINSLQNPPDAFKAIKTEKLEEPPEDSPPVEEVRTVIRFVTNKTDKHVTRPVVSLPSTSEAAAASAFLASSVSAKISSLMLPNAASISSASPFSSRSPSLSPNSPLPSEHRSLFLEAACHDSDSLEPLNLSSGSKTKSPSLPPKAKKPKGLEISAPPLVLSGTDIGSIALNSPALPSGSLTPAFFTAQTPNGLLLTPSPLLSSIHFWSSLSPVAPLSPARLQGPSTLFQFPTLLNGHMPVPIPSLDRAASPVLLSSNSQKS
Conditions: protein: recombinant; tags: N-terminal GST; dsDNA, one strand shown. A digest of the protocol: as §1

Another test has as its target T7, FEV (Homo sapiens, UniProt Q99581 1-238).
T7 sequence: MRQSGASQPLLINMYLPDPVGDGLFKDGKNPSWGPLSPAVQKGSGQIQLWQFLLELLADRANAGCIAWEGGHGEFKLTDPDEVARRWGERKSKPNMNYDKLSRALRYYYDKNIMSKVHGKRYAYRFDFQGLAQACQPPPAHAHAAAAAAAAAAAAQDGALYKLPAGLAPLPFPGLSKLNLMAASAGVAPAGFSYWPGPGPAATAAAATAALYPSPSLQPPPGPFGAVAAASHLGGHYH
Conditions: protein: recombinant; tags: N-terminal GST; dsDNA, one strand shown. A digest of the protocol: as §1

The target in a further test is ETV5 (Homo sapiens, UniProt P41161 1-510). The note with it: protein: recombinant; tags: N-terminal GST; dsDNA, one strand shown. The essentials:
as §1

The next test has as its target HSF1 (Homo sapiens, UniProt Q00613 1-529). The note with it: protein: recombinant; tags: N-terminal GST; chain copies: 3; dsDNA, one strand shown. The essentials:
as §1

In another test the target is T8, SPIC (Homo sapiens, UniProt Q8N5J4 1-248).
T8 sequence: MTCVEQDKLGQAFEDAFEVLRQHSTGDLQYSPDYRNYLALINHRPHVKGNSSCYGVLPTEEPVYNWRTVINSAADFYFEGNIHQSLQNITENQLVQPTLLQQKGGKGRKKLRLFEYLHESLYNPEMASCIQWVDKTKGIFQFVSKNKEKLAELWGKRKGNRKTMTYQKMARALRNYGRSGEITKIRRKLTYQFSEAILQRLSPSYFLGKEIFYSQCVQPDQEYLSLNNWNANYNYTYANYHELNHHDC
The note with it: protein: recombinant; tags: N-terminal GST; dsDNA, one strand shown. A digest of the protocol:
as §1

A further test has as its target ELF4 (Homo sapiens, UniProt Q99607 1-663). The note with it: protein: recombinant; tags: N-terminal GST; dsDNA, one strand shown. The essentials: as §1
A further test deals with T9, ELK4 (Homo sapiens, UniProt P28324-2 1-405).
T9 sequence: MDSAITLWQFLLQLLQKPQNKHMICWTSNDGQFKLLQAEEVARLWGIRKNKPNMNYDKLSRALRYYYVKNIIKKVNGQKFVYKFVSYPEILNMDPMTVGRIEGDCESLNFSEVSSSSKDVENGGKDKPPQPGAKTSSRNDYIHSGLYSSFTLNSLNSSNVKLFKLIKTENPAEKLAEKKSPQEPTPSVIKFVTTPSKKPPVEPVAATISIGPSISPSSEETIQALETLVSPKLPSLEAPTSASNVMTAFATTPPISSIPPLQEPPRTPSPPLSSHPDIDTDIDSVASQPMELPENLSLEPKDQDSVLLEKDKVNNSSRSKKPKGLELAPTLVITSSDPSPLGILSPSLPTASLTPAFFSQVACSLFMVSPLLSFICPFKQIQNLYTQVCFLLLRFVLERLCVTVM
The note with it: protein: recombinant; tags: N-terminal GST; dsDNA, one strand shown. The essentials: as §1

The next test concerns the target T10, ETV2 (Homo sapiens, UniProt O00321 1-342).
T10 sequence: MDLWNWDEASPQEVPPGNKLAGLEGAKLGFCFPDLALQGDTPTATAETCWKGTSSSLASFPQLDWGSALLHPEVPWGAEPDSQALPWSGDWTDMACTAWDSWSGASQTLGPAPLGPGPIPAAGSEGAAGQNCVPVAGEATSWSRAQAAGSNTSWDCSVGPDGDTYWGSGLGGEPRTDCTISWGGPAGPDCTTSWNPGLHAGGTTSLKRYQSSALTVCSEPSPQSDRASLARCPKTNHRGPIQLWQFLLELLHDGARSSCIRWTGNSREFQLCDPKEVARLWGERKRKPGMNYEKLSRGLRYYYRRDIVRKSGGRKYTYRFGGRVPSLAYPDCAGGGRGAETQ
Conditions: protein: recombinant; tags: N-terminal GST; dsDNA, one strand shown. The essentials:
as §1

Another test deals with T11, ELF3 (Homo sapiens, UniProt P78545 1-371).
T11 sequence: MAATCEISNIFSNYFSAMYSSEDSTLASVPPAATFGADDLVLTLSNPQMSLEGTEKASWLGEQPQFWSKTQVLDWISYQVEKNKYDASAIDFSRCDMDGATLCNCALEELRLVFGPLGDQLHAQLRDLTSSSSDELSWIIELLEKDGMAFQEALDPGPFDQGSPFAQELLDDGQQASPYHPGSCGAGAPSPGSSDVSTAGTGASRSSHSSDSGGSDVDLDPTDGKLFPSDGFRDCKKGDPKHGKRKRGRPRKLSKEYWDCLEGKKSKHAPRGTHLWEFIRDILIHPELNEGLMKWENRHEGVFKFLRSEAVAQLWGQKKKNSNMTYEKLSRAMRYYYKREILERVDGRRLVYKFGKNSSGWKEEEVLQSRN
Conditions: protein: recombinant; tags: N-terminal GST; dsDNA, one strand shown. A digest of the protocol:
as §1

The next test deals with CRX (Homo sapiens, UniProt O43186 1-299). Conditions: protein: recombinant; tags: N-terminal GST; dsDNA, one strand shown. A digest of the protocol: as §1
The target of a further test is ETV1 (Homo sapiens, UniProt P50549 1-477). The note with it: protein: recombinant; tags: N-terminal GST; dsDNA, one strand shown. The essentials:
as §1

ELF4, sequence (Q99607 whole entry): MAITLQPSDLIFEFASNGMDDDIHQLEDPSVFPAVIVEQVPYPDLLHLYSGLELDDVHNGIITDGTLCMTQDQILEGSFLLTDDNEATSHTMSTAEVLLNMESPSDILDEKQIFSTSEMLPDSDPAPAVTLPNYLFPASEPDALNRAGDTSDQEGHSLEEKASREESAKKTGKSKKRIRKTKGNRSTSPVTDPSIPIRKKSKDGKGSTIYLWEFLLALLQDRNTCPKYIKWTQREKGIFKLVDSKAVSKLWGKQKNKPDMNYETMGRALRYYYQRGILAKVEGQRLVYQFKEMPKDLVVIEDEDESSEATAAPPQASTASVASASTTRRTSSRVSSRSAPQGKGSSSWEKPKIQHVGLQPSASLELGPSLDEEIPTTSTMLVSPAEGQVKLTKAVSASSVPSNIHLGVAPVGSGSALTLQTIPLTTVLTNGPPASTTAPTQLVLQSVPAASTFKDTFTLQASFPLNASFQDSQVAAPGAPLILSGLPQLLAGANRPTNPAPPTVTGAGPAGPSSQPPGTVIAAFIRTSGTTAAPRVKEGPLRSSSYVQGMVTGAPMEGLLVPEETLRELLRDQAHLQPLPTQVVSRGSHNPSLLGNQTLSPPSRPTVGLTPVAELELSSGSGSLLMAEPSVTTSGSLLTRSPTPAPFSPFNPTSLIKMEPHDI
CRX, sequence (O43186 whole entry): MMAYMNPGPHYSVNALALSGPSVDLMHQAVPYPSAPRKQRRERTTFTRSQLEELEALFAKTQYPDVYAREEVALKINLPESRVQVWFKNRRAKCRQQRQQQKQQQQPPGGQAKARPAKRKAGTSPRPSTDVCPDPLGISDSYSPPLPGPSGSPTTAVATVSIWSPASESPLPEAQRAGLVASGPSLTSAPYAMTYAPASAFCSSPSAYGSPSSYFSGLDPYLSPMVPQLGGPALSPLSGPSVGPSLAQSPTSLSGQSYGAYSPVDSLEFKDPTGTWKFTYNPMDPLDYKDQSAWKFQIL
HSF1, sequence (Q00613 whole entry): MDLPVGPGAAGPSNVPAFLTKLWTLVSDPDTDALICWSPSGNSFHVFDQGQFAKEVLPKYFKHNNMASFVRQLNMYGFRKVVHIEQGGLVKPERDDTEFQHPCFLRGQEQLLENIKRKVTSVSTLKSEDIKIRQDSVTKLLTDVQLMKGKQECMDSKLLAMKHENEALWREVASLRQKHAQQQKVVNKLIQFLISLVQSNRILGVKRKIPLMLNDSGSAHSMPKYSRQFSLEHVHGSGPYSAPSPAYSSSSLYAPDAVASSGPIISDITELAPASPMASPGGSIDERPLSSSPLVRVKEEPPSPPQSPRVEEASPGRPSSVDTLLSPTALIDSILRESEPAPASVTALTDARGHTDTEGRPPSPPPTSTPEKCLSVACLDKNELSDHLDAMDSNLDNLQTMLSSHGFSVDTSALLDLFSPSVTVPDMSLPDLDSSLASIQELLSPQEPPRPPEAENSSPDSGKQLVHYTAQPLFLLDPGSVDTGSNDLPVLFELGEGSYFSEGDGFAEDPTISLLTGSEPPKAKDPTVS
ELF1, sequence (P32519 whole entry): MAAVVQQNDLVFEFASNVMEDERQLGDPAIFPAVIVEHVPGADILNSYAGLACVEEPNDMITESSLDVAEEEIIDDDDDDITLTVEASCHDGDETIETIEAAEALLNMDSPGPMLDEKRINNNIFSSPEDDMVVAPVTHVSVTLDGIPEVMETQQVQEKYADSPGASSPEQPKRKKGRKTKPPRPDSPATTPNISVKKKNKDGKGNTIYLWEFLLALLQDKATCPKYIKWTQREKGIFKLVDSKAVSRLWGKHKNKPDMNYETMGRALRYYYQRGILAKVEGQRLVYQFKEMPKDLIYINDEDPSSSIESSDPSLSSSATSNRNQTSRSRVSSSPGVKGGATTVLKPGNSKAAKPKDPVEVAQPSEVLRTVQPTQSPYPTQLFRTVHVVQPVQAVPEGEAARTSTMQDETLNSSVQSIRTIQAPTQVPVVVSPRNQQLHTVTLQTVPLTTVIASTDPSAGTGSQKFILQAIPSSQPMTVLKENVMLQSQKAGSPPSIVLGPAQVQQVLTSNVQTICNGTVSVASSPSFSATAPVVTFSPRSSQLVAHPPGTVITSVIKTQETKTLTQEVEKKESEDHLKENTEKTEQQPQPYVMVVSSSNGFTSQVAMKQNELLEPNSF
SPIB, sequence (Q01892 whole entry): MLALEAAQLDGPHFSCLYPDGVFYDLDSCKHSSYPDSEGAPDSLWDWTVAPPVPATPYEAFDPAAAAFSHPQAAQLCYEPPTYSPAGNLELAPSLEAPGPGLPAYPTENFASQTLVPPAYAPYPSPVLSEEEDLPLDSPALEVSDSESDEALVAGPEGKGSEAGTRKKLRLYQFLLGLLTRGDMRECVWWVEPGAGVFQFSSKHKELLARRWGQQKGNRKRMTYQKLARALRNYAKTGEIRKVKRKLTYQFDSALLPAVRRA
ETV1, sequence (P50549 whole entry): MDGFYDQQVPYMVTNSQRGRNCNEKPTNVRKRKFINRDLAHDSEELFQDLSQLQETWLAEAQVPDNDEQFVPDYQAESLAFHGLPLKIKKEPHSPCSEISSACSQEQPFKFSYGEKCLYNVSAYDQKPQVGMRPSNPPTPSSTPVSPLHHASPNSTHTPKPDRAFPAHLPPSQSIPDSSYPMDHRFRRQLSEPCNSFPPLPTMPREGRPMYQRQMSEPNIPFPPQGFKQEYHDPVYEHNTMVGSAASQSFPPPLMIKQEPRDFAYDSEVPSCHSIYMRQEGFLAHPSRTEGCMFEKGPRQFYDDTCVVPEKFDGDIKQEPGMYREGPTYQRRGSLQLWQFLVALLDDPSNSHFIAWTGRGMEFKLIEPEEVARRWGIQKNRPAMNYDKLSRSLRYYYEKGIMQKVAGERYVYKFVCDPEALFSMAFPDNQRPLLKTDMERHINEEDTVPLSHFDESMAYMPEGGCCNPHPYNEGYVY
ETV5, sequence (P41161 whole entry): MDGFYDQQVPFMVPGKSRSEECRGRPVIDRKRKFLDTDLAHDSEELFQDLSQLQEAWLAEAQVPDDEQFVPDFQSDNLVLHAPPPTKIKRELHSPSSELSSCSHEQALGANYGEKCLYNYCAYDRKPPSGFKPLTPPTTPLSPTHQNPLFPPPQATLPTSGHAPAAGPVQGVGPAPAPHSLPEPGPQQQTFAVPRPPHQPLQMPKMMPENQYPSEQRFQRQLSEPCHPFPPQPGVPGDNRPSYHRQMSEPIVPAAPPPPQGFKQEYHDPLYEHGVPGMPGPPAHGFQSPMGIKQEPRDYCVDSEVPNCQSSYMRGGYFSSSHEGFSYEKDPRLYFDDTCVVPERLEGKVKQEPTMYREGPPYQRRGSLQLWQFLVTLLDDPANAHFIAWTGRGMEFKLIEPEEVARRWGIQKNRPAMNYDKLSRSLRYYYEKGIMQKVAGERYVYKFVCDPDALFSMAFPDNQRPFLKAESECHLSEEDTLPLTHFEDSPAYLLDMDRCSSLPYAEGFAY

For the sequence CGAATT, the binding signal with FLI1 is 1.13 fold enrichment (6-mer frequency, TF over GST control); with ELK1, 1.1 fold enrichment (6-mer frequency, TF over GST control); with GABPA, 1.27 fold enrichment (6-mer frequency, TF over GST control); with ERG, 1.23 fold enrichment (6-mer frequency, TF over GST control); in the test with ELF1, 1.2 fold enrichment (6-mer frequency, TF over GST control); in the test with EHF, 1.19 fold enrichment (6-mer frequency, TF over GST control). For the same sequence, the binding signal was 1.22 fold enrichment (6-mer frequency, TF over GST control) with SPI1; 1.23 fold enrichment (6-mer frequency, TF over GST control) in the test with SPIB; 1.23 fold enrichment (6-mer frequency, TF over GST control) with ELK3; 1.14 fold enrichment (6-mer frequency, TF over GST control) with FEV; 1.21 fold enrichment (6-mer frequency, TF over GST control) with ETV5; 1.79 fold enrichment (6-mer frequency, TF over GST control) in the test with HSF1. For the same sequence, the binding signal in the test with SPIC was 1.25 fold enrichment (6-mer frequency, TF over GST control); in the test with ELF4, 1.17 fold enrichment (6-mer frequency, TF over GST control); in the test with ELK4 it was 1.36 fold enrichment (6-mer frequency, TF over GST control); in the test with ETV2 it was 1.02 fold enrichment (6-mer frequency, TF over GST control); in the test with ELF3, 1.18 fold enrichment (6-mer frequency, TF over GST control); with CRX it was 1.63 fold enrichment (6-mer frequency, TF over GST control). The binding signal in the test with ETV1 is 1.15 fold enrichment (6-mer frequency, TF over GST control).

(Values after paper PMC7862700, “An all-to-all approach to the identification of sequence-specific readers for epigenetic DNA modifications on cytosine”.)
